The values that follow come from PubChem BioAssay (NCATS).

Assay [1] has as its target Lysosomal acid glucosylceramidase (Homo sapiens) (UniProt P04062). The experiment in a line: Glucocerebrosidase-p2 (AID 348; in the data active means potency below about 10 µM; further: potency means the concentration at half of the fitted maximal effect). The settings on record: purified GBA, blue fluorogenic substrate, 40 min. A digest of the protocol: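 Compounds titrated from 0.6 nM upwards against 0.2 nM enzyme in pH 5.9 citric acid/KH2PO4, taurocholate, tween-20; blue fluorogenic substrate 80 uM, 40 min room temperature, stopped and read Ex 365/Em 440 for AC50.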

A short description of assay [2]: AP1 Signaling Pathway (AID 357). Further: on the % scale 0 is the no-effect control and ±100 the full control effect. The settings on record: ME-180 AP-1-bla reporter, EGF-induced, beta-lactamase ratio, 5 h; at 7.69 µM (top of the series) unless noted. In short, it runs like this: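 First, ME-180 AP-1-bla cells were cultured overnight at 37 °C in low-serum Opti-MEM. Next, titrated compounds with EC50 EGF were incubated 5 hours. Finally, CCF4 was added for 2.5 hours and the 460/530 nm ratio recorded.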

Assay [3] has as its target Cytochrome P450 1A2 (Homo sapiens) (UniProt P05177). In words: p450-cyp1a2 (AID 410; calls by dose curve;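 further: -100% = full effect of reference inhibitor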). The settings on record: recombinant CYP1A2, luciferin-ME demethylation, luminescence; series mostly up to 57 µM. In short, it runs like this: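 Inhibition was calculated relative to 57 uM furafylline (full inhibition). The reaction used human CYP1A2 at 20nM with Luciferin-ME at its Km, 100uM, driven by an NADPH-regenerating system for 60 min at room temperature.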

Assay [4] is described as follows: NFAT Signaling Pathway (AID 444).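 Further: carbachol stimulus at about its EC50 of 1 µM final; on the % scale 0 is the no-effect control and ±100 the full control effect.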 Conditions: Jurkat NFAT-bla M1, carbachol, beta-lactamase ratio, 5 h; at 7.69 µM (top of the series) unless noted. A digest of the protocol: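 Read-out: CCF4 FRET ratio (460 nm/530 nm) after 1 h RT dye loading, used for %activity and AC50 from titration series. Cells: Jurkat NFAT-β-lactamase/M1 line, treated with compound plus 1 uM carbachol for 5 h, 37 °C.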

A short description of assay [5]: Stat Signaling Pathway (AID 446).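 Further: ME-180 cervical cancer cells given 40 pM IL-6 alongside compound; SIE-controlled beta-lactamase reporter measured as 460/530 nm FRET emission ratio; on the % scale 0 is the no-effect control and ±100 the full control effect.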 Conditions: ME-180 (cervical carcinoma) SIE beta-lactamase reporter, IL-6 stimulated, 5 h; at 7.69 µM (top of the series) unless noted. In short, it runs like this:
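ME-180 SIE-bla cells; overnight plating; cpd + IL-6 40 pM, 5 h, 37 C; LiveBLAzer 2.5 h RT; 460/530 nm emission ratio. Normalized to 300 pM IL-6 and 125 nM JAK inhibitor controls.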

Assay [6] concerns the target Glucocorticoid receptor (Homo sapiens) (UniProt P04150). In words: GR-EFC Redistribution (AID 451; calls by dose curve; further: potency means the concentration at half of the fitted maximal effect). Conditions: CHO-K1 GR-EFC translocation, beta-gal luminescence, 2 h. In short, it runs like this: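 Translocation of GR-ED fusion to nuclear EA restores b-gal, read by luminescence after 1 h room-temperature detection. Engineered CHO-K1 biosensor cells, 1,000/well, exposed 2 h at 37 C to titrations up to 46 uM final.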

Assay [7] concerns the target Mitogen-activated protein kinase 10 (Mus musculus) (UniProt Q61831). In words: JNK3 AlphaScreen Assay (AID 530).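 Further: kinase came from lysate of stimulated human HepG2 cells; signal reports phosphorylation of biotinylated GST-cJun 1-79 at Ser73 with 10 µM ATP; on the % scale 0 is the no-effect control and ±100 the full control effect.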 The settings on record: JNK3 lysate, c-Jun phosphorylation; series mostly up to 57.1 µM. A digest of the protocol:
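Room-temperature AlphaScreen kinase assay; pre-activated HepG2 lysate as JNK3 source, biotin-GST-cJun(1-79) substrate, 10 uM ATP, compound 15 min preincubation.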
Background: Bead proximity is the source of the signal in Alpha formats.

For assay [8], the target named is 3',5'-cyclic-AMP phosphodiesterase 4B (Homo sapiens) (UniProt Q07343). In words: qHTS Assay for Inhibitors of PDE-IV (AID 607; active means well fitted activation curve with a large enough effect in the main read-out, with a control signal flat, not every such curve was filed as active; further: % of control where 0% means no effect). Conditions: HEK293 ACTOne CNG channel cells, membrane potential fluorescence; series mostly up to 22.9 µM. A digest of the protocol: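 ACTOne HEK293 cells carry a modified cAMP-gated CNG channel and express endogenous PDE4; plated 1000 cells/well, compounds up to 22.9 uM final. Membrane-potential dye fluorescence (ex 535/em 590) was read; parental cells received 10 uM forskolin + 100 uM RO 20-1724.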
Background: qHTS replaces the single test concentration by a dilution series.

A short description of assay [9]: qHTS Assay for Lipid Storage Modulators (AID 1519; calls by dose curve). The settings on record: Drosophila S3 cells, BODIPY lipid droplet/cell ratio, laser cytometry, cells loaded with oleic acid; for activity change, negative = inhibition: at 57.5 µM (top of the series). In short, it runs like this:
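Cells seeded at 5,000 per well were treated with compounds over a concentration series and loaded with oleic acid (400 uM, as added). Lipid droplet fluorescence (488 nm excitation, 500-530 nm channel) was read by laser-scanning cytometry and normalized to 20 uM Triacsin C.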

A short description of assay [10]: Primary qHTS for small molecule stabilizers of the endoplasmic reticulum resident proteome: Secreted ER Calcium Modulated Protein (SERCaMP) assay (AID 1508630; active means well fitted curve in the direction sought with a large enough effect; an effect the other way counts as inactive or inconclusive; further: on the % scale 0 is the no-effect control and ±100 the full control effect). The settings on record: SH-SY5Y GLuc-SERCaMP (Gaussia luciferase released on ER calcium loss) secretion, thapsigargin, luminescence; series mostly up to 38.4 µM. A digest of the protocol:
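GLuc-SERCaMP-expressing SH-SY5Y cells, pretreated 16 h with compound, are challenged with thapsigargin to empty ER calcium stores; after 4 h, coelenterazine is added directly to the medium and luminescence is imaged.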

For assay [11], the target named is Cytochrome P450 2C9 (Homo sapiens) (UniProt P11712). The experiment in a line: qHTS Assay for Inhibitors and Substrates of Cytochrome P450 2C9 (AID 883; active means well fitted curve in the direction sought with a large enough effect; an effect the other way counts as inactive or inconclusive; further: on the % scale 0 is the no-effect control and ±100 the full control effect; nearly all actives have a fitted effect of over 60% in size). The settings on record: recombinant CYP2C9, luciferin-H luminescence, 60 min; series mostly up to 57.1 µM. A digest of the protocol:
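Luminescent read-out of deoxyluciferin hydroxylation, normalized to 57uM sulphaphenazole (AC100). Reaction: 10nM enzyme, 100uM Luciferin-H (equal to KM), 25mM KPO4, 10 min compound preincubation, then 60 min with NADPH regeneration, both at 37C.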

Assay [12] addresses Cytochrome P450 3A4 (Homo sapiens) (UniProt P08684). In words: qHTS Assay for Inhibitors and Substrates of Cytochrome P450 3A4 (AID 884; active means well fitted curve in the direction sought with a large enough effect; an effect the other way counts as inactive or inconclusive; further: nearly all actives have a fitted effect of over 50% in size; further: potency means the concentration at half of the fitted maximal effect). The settings on record: recombinant CYP3A4, Luciferin-PPXE luminescence; series mostly up to 57.1 µM. In short, it runs like this: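 20 nM human CYP3A4 with 25 uM Luciferin-PPXE (at KM) in 200 mM KPO4, preincubated 10 min with compound; NADPH regeneration started a 60 min RT reaction. Luciferin detected by luminescence, normalized to 57 uM ketoconazole as full inhibition.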

For assay [13] the target is unchanged. The experiment in a line: qHTS Assay for Activators of Cytochrome P450 3A4 (AID 885; active means well fitted curve in the direction sought with a large enough effect; an effect the other way counts as inactive or inconclusive; further: nearly all actives have a fitted effect of over 65% in size; further: potency means the concentration at half of the fitted maximal effect). The settings on record: recombinant CYP3A4, Luciferin-PPXE luminescence, 60 min; series mostly up to 57.1 µM. A digest of the protocol: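 20nM CYP3A4 + 25uM Luciferin-PPXE (=KM), 200mM KPO4; cpd 10 min RT; NADPH regen, 60 min RT; stop w/ detection buffer, 20 min; luminescence. Normalized to 57 uM ketoconazole.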

Assay [14] has as its target Cytochrome P450 2D6 (Homo sapiens) (UniProt P10635). In words: qHTS Assay for Inhibitors and Substrates of Cytochrome P450 2D6 (AID 891; active means well fitted curve in the direction sought with a large enough effect; an effect the other way counts as inactive or inconclusive; further: potency means the concentration at half of the fitted maximal effect; nearly all actives have a fitted effect of over 60% in size). The settings on record: recombinant CYP2D6, luciferin-ME EGE luminescence; series mostly up to 57.1 µM. A digest of the protocol:
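Human CYP2D6 (5 nM) with 30 uM Luciferin-ME EGE (at Km) in 100 mM KPO4, compound preincubated 10 min, then NADPH regeneration system for 60 min at room temperature. Luciferin read by luminescence; normalized to 1.43 uM quinidine.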

Where [15] appears, read: measured here: cell count channel max response.
The mark [16] stands for this setting: measured here: lipid channel max response.

SMILES strings stand for the structures. Results filed as inconclusive are left out. Active and inactive are the calls of the source. Unless noted, the call rests on the fitted dose curve; in most records, active means well fitted curve in either direction with a large enough effect (not every such curve was filed as active); inconclusive means small, poorly fitted or top-dose-only effect, or another doubt; inactive means flat fitted curve, though single readings scatter.

Cytochrome P450 1A2 (Homo sapiens), sequence (P05177 whole entry, looked up): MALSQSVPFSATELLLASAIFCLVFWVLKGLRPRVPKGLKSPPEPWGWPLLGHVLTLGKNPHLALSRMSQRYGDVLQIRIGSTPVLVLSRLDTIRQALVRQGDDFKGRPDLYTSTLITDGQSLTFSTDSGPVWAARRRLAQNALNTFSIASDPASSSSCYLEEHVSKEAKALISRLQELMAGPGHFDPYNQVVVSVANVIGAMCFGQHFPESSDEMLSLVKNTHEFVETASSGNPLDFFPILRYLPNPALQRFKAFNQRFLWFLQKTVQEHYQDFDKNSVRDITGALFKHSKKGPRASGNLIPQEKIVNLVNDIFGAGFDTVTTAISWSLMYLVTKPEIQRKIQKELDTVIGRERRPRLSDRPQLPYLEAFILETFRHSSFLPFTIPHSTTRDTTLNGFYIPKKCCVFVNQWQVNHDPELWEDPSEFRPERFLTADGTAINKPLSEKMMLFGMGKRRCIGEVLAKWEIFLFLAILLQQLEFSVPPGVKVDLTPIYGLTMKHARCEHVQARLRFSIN
Cytochrome P450 3A4 (Homo sapiens), sequence (P08684 whole entry, looked up): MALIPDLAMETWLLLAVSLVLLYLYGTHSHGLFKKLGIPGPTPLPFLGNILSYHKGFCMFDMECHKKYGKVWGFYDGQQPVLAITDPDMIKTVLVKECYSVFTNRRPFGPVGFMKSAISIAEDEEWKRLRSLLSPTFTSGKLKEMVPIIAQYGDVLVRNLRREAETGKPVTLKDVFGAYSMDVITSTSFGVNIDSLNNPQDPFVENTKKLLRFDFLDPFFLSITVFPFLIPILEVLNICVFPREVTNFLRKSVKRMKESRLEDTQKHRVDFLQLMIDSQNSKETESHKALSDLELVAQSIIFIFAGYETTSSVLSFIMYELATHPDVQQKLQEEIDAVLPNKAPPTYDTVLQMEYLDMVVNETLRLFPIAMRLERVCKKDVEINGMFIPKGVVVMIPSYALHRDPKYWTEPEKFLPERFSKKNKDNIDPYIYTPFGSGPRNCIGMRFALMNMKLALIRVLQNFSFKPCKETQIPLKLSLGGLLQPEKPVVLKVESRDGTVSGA
Lysosomal acid glucosylceramidase (Homo sapiens), sequence (P04062 whole entry, looked up): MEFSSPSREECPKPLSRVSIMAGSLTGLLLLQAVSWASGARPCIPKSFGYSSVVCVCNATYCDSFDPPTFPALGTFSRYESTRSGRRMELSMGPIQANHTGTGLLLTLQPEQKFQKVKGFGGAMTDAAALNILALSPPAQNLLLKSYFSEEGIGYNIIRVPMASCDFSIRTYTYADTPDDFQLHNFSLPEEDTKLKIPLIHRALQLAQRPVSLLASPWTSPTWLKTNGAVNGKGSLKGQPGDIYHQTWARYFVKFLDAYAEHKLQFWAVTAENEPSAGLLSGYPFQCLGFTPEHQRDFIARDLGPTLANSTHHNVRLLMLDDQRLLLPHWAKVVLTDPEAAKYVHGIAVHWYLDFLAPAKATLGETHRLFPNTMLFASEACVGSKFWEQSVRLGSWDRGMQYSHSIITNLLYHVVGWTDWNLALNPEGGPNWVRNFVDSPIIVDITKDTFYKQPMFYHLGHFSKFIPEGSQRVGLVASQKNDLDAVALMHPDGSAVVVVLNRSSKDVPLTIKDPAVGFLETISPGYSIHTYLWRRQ
3',5'-cyclic-AMP phosphodiesterase 4B (Homo sapiens), sequence (Q07343 whole entry, looked up): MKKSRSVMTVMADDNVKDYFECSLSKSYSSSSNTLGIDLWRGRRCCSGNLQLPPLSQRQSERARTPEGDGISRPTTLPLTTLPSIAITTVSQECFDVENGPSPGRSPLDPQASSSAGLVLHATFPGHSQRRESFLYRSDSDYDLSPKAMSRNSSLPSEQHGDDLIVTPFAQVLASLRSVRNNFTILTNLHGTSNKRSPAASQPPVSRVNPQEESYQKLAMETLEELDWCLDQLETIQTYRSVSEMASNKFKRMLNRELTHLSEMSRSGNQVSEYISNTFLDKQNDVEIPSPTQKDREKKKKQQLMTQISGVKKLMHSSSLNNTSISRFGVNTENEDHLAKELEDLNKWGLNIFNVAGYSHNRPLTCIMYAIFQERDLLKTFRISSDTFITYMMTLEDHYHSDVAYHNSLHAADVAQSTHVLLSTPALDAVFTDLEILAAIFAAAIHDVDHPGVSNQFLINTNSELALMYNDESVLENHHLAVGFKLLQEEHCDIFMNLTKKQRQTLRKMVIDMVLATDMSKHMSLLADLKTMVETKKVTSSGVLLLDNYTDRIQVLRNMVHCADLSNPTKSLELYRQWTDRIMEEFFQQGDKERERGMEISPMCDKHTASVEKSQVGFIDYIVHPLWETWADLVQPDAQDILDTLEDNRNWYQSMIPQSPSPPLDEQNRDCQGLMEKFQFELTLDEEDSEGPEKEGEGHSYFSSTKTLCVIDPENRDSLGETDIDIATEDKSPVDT
Glucocorticoid receptor (Homo sapiens), sequence (P04150 whole entry, looked up, the tested form may be a part): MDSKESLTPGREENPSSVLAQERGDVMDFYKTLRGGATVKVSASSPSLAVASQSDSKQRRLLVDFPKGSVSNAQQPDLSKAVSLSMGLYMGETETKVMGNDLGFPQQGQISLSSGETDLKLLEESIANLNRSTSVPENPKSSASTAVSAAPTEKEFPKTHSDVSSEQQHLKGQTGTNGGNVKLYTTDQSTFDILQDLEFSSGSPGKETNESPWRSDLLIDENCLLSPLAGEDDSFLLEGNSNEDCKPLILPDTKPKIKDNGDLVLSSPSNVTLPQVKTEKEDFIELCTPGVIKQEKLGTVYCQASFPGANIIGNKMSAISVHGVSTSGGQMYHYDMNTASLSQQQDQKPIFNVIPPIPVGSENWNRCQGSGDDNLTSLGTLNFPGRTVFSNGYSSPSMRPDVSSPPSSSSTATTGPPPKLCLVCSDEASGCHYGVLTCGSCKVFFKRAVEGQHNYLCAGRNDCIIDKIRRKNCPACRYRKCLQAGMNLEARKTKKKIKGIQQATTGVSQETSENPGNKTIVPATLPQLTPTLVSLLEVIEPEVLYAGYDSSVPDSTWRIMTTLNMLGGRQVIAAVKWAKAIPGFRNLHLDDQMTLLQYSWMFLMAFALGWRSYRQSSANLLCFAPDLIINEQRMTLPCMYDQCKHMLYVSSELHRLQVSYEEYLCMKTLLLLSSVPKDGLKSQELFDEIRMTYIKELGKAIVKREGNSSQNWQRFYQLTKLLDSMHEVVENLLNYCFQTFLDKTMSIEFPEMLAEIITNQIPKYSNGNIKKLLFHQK
Cytochrome P450 2C9 (Homo sapiens), sequence (P11712 whole entry, looked up): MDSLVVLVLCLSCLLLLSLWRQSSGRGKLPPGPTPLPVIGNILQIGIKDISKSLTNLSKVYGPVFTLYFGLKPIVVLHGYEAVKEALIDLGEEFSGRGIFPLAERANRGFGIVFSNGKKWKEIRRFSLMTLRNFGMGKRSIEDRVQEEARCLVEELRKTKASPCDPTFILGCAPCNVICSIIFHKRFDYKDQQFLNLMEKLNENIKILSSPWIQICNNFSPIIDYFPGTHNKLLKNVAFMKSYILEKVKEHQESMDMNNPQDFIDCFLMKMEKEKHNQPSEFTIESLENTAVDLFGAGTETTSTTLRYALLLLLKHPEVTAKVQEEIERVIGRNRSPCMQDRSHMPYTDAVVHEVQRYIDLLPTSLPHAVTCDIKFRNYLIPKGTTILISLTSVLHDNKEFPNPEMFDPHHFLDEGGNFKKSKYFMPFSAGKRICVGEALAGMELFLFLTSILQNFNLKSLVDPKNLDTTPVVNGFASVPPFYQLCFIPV
Cytochrome P450 2D6 (Homo sapiens), sequence (P10635 whole entry, looked up): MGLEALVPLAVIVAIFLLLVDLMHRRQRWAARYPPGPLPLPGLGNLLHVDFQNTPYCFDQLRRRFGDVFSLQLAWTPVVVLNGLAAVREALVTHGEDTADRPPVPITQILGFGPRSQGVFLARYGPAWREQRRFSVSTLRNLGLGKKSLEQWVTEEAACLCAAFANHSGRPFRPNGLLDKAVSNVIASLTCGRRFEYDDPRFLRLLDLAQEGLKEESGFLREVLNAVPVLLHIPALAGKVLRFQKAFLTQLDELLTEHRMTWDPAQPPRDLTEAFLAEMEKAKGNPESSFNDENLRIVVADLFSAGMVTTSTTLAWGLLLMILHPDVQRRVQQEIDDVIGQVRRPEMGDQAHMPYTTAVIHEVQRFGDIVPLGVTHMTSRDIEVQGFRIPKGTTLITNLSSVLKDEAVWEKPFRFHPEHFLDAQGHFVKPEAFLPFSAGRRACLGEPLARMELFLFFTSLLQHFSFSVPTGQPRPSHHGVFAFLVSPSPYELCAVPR

As to `O=C(Nc1cccc(F)c1)N1CCC2(CC1)CCN(C(=O)c1cnccn1)CC2`, the Potency was > 11.4 µM (inactive) in assay [1] and > 46 µM (inactive) in assay [6]. Further, the figures for the activity change, negative = inhibition in [2], in [4] and in [9] were -10.4% (inactive), 20.5% (inactive) and 3.08% (inactive), respectively. For the same compound, the Potency result in assay [3], in assay [8] and in [10] was “inactive” in each case. For the same compound, in assay [5], the activity, negative = inhibition is -10.8% (inactive). The compound was called inactive in assay [7]. Besides, the max response in [9] (setting [15]) amounted to 11.7%; in assay [9] (setting [16]) it was 15.9%.
`COc1ccc(C(=O)N2CCC3(CC2)CN(C(=O)NC(C)C)C3)cc1`: the Potency in [1] was > 11.4 µM (inactive); in assay [6], > 46 µM (inactive). For the same compound, the activity change, negative = inhibition is -5.05% (inactive) in assay [2], 12.7% (inactive) in assay [4] and -0.224% (inactive) in [9]. Besides, the Potency result in assay [3], in assay [8] and in assay [10] was “inactive” each time. The activity, negative = inhibition in [5] was 0.0305% (inactive). The compound was classed as inactive in assay [7]. For the same compound, the max response in assay [9] (setting [15]) is -1.09%; in assay [9] (setting [16]), 0.517%.
As for `COC(=O)N1CCC[C@@]2(CCN(c3ccncc3)C2)C1`, the results for the Potency in [1], in assay [6] and in assay [12] were > 11.4 µM (inactive), > 46 µM (inactive) and 3.98 µM (active), respectively. The activity change, negative = inhibition in assay [2] was -7.07% (inactive); in [4], -14.4% (inactive); in assay [9], 4.92% (inactive). Besides, the Potency entry in assay [3], in [8], in assay [11], in [13] and in assay [10] was “inactive” throughout. In assay [5], the activity, negative = inhibition was -2.36% (inactive). Besides, the call in assay [7] was inactive. The max response is 18.5% in assay [9] (setting [15]) and 26.2% in assay [9] (setting [16]).
With `CC(=O)N1CCC[C@@]2(CCN(c3ncccn3)C2)C1`, the figures for the Potency in assay [1] and in assay [6] were > 11.4 µM (inactive) and > 46 µM (inactive), respectively. In addition, the values for the activity change, negative = inhibition in assay [2], in assay [4] and in assay [9] were 2.25% (inactive), 13.2% (inactive) and 2.8% (inactive), respectively. For the same compound, the Potency entry in assay [3], in [8] and in assay [10] was “inactive” throughout. For the same compound, in assay [5], the activity, negative = inhibition was -10.4% (inactive). Moreover, the call in assay [7] was inactive. For the same compound, the values for the max response in [9] (setting [15]) and in assay [9] (setting [16]) were 18.6% and 25.4%, respectively.
As for `CS(=O)(=O)N1CCC2(CCN(C(c3ccccc3)c3ccccc3)CC2)CC1`, the Potency is > 11.4 µM (inactive) in assay [1], > 46 µM (inactive) in assay [6], 12.6 µM (active) in assay [13] and 3.16 µM (active) in assay [14]. The figures for the activity change, negative = inhibition in assay [2], in assay [4] and in assay [9] were -4.08% (inactive), -8.24% (inactive) and 0.47% (inactive), respectively. In addition, the Potency entry in assay [3], in assay [8], in assay [12] and in [10] was “inactive” throughout. In addition, the activity, negative = inhibition in assay [5] was 3.12% (inactive). For the same compound, in assay [7], the outcome was inactive. For the same compound, the max response in [9] (setting [15]) is -0.926%; in assay [9] (setting [16]) it was 0.776%.
On to `CS(=O)(=O)N1CCC2(CCN(c3ccccc3)CC2)CC1`, for which the Potency in [1] was > 11.4 µM (inactive); in [6] it was > 46 µM (inactive). Also, the activity change, negative = inhibition in assay [2] was 0.201% (inactive); in assay [4], -7.56% (inactive); in assay [9], 5.49% (inactive). Moreover, the Potency result in assay [3], in assay [8], in assay [11] and in [10] was “inactive” each time. In addition, the activity, negative = inhibition in assay [5] was -0.282% (inactive). In addition, the compound was classed as inactive in [7]. The max response in assay [9] (setting [15]) was found to be 20.7%; in [9] (setting [16]), 29.9%.
In the case of `COc1ccc(NC(=O)N2CC3(CCN(S(C)(=O)=O)CC3)C2)cc1`, the Potency in assay [1] was > 11.4 µM (inactive); in [6] it was > 46 µM (inactive). Also, the activity change, negative = inhibition was -11.2% (inactive) in assay [2], 24.5% (inactive) in assay [4] and 4.64% (inactive) in assay [9]. Also, the Potency entry in assay [3], in assay [8] and in assay [10] was “inactive” in each case. In [5], the activity, negative = inhibition is 5.18% (inactive). The result in assay [7] was inactive. Moreover, the max response is -10.6% in [9] (setting [15]) and -5.17% in assay [9] (setting [16]).
